In PubChem BioAssay AID493012 (Sanford-Burnham Center for Chemical Genomics, 2011):
Among all 330,000 compounds or so, about 930 (0.28%) were called active.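 How the source made its calls: active means inhibition of at least 40% at 20 µM, with no more than 30% in the related APOBEC3A deaminase screen; inactive means the rest.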 This excerpt belongs to a sample that is enriched for actives.

target: DNA dC->dU-editing enzyme APOBEC-3G (Homo sapiens) (UniProt Q9HC16); assay: inhibition of human A3G ssDNA deamination – biochemical, fluorescence, single-stranded DNA substrate, uHTS, primary screen (AID 493012); conditions: recombinant A3G, ssDNA deamination FAM/TAMRA fluorescence; at 20 µM; stronger effect = higher value;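 further: plate controls were DMSO wells with A3G for no effect and wells lacking A3G enzyme for full effect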
Sequence (Q9HC16 whole entry, looked up): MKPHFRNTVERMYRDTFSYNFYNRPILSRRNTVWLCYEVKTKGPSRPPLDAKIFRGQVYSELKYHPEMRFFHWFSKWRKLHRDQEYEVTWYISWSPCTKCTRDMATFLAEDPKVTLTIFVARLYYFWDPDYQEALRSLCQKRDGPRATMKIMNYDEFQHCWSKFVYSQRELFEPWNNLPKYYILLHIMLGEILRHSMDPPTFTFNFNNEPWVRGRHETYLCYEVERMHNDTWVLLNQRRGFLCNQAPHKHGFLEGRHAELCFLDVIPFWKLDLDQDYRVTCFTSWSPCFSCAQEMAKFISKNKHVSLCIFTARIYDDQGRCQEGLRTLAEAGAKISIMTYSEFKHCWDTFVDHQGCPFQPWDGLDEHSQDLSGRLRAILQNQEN

Row | Compound | inhibition
1 | CCCc1nc2scc(-c3ccc(C)cc3)c2c(=O)n1N | -7.79% (inactive)
2 | N#CCC(=O)Nc1ccc(C(=O)OCC(=O)Nc2sc3c(c2C#N)CCCC3)cc1 | -9.04% (inactive)
3 | Cc1ccc(C(=O)c2c(NC(=O)c3ccccc3)sc(C)c2C)cc1 | 43.3% (active)
4 | Cc1ccc(NCc2n[nH]c(=S)n2-c2ccccc2)cc1Cl | 10.6% (inactive)
5 | O=C(Cc1ccccc1)NNC1CC(=O)N(c2ccc(Br)cc2)C1=O (stereo not drawn) | 4.82% (inactive)
6 | O=C1CC(N2CCN(c3ccc(F)cc3)CC2)C(=O)N1c1ccccc1 (stereo not drawn) | -7.4% (inactive)
7 | CC(=O)N1CC[n+]2c(-c3ccc([N+](=O)[O-])cc3)csc21 | 54.4% (active)
8 | CCn1c(CN2C(=O)CSc3ccccc32)n[nH]c1=S | 43.9% (active)
9 | Cc1ccc(C)c(S(=O)(=O)Nc2cc(C)on2)c1 | -6.75% (inactive)
10 | O=C(CSc1ncccn1)NCCc1ccccc1 | -0.062% (inactive)
11 | CCOc1ccc(CCNC(=O)COC(=O)c2c(OC)cccc2OC)cc1OCC | -6.63% (inactive)
12 | Cc1cccc(NC(=O)c2ccc(S(=O)(=O)N(C)CC3CCCO3)cc2)c1C (stereo not drawn) | 1.74% (inactive)
13 | CC(=O)Nc1ccc(S(=O)(=O)Nc2ccc(N3CCCCC3)cc2)cc1 | -1.93% (inactive)
14 | COc1ccc(-c2nc(SCC(=O)N3CCCC3)n[nH]2)cc1 | -17.7% (inactive)
15 | Cc1ccc(S(=O)(=O)N2CCN(S(=O)(=O)N3CCOCC3)CC2)cc1 | -5.83% (inactive)
16 | COc1ccc(NC(=O)c2sc(N3CCOCC3)nc2-c2ccccc2)c(OC)c1 | -6.69% (inactive)
17 | S=c1[nH]nc(-c2ccc(Cl)cc2)n1CC1CCCO1 (stereo not drawn) | 43.8% (active)
18 | COc1cccc(NC(=O)CN(C)C(=O)CSCc2nc3scc(-c4cccs4)c3c(=O)[nH]2)c1 | -7.77% (inactive)
19 | COc1ccc2[nH]c(C(=O)N3CCN(C)CC3)c(C)c2c1 | -7.04% (inactive)
20 | COc1ccc(OCc2nnc3n2N=C(c2ccccc2)C(CC(=O)O)S3)cc1 (stereo not drawn) | 65.2% (active)
21 | Cc1ccc(NC(=O)CN(C)C(=O)c2ccc(Cl)c(S(=O)(=O)NCc3ccco3)c2)cc1 | -5.2% (inactive)

Row | Compound | inhibition
22 | COc1ccc2c(c1)C(=O)Nc1cc(Cl)ccc1N2 | -7.65% (inactive)
23 | CCOC(=O)c1cnc(Nc2nc3ccccc3o2)nc1CSC(=S)N1CCCCC1 | -3.98% (inactive)
24 | Cc1nc([N+](=O)[O-])nn1C12CC3CC(CC(Br)(C3)C1)C2 | 59.1% (active)
25 | COc1ccc(OC)c(-n2c(-c3ccn[nH]3)n[nH]c2=S)c1 | 6.84% (inactive)
26 | Cc1ccc(OCc2n[nH]c(=S)n2-c2ccccc2)cc1 | 9.43% (inactive)
27 | O=C(CSc1nc2[nH]ncc2c(=O)[nH]1)Nc1ccc(F)cc1 | -9.68% (inactive)
28 | Cc1cc(C)n(C(=O)c2ccc(C)c(S(=O)(=O)N3CCOCC3)c2)n1 | 0.652% (inactive)
29 | CC1CCc2sc3nc(N4CCN(CCO)CC4)n4ncnc4c3c2C1 (stereo not drawn) | -8.25% (inactive)
30 | COc1ccc(N2C(=O)CC(Sc3n[nH]c(-c4ccc(C)cc4)n3)C2=O)cc1 (stereo not drawn) | 41.5% (active)
31 | CCC(C)(C)NC(=O)c1cc([N+](=O)[O-])ccc1N1CCCCC1 | -0.515% (inactive)
32 | CCOC(=O)C(Sc1ncc(C#N)c(N)n1)C(C)C (stereo not drawn) | 1.62% (inactive)
33 | O=c1c2ccccc2oc2nc(C3CCCCC3)n(Cc3ccco3)c(=O)c12 | -6.57% (inactive)
34 | CN(c1ccccc1)S(=O)(=O)c1ccc(Cl)c(C(=O)NCCc2c[nH]c3ccccc23)c1 | -7.53% (inactive)
35 | CCOc1cc(C(=S)N2CCOCC2)ccc1O | 51.9% (active)
36 | CC(=O)N(C1=C(Cl)C(=O)c2ccccc2C1=O)c1ccc(C(=O)O)cc1 | 89.2% (active)
37 | COC(=O)c1c(C)[nH]c(C)c1-c1ccc([N+](=O)[O-])cc1 | -8.28% (inactive)
38 | CCCn1c(O)c(CN2CCCC(C)C2)c(C)c(C#N)c1=O (stereo not drawn) | -4.49% (inactive)
39 | Cc1ccc(C)c(N2CCN(C(=O)CCc3nc(-c4cccc(C(F)(F)F)c4)no3)CC2)c1 | 2.36% (inactive)
40 | CCC(=O)Nc1ccccc1C(=O)N1CCN(Cc2ccccc2)CC1 | -6.48% (inactive)
41 | COc1ccc2c(C)cc3nnnn3c2c1 | -2.56% (inactive)
42 | N#Cc1c(Cl)nc(-c2cccnc2)nc1-c1ccccc1 | -2.3% (inactive)

Row | Compound | inhibition
43 | CCCNC(=S)N1CCC(NC(=O)C23CC4CC(CC(C4)C2)C3)CC1 | -5.11% (inactive)
44 | CCn1c(CSCc2c(Cl)cccc2Cl)n[nH]c1=S | 11.9% (inactive)
45 | O=C(C1CC(=O)N(C2CCCCC2)C1)N1CCN(c2ccccc2)CC1 (stereo not drawn) | -5.67% (inactive)
46 | CC(C)(C)C(=O)c1cnc(Nc2ccccc2)s1 | 17.8% (inactive)
47 | Cc1ccc(Sc2ccncc2S(N)(=O)=O)cc1 | -12.3% (inactive)
48 | Cn1c(=O)c2c(SCC(=O)NCC3CCCO3)nc(CC(C)(C)C)nc2n(C)c1=O (stereo not drawn) | -3.25% (inactive)
49 | COC(=O)c1cccc(NC(=O)c2cccc(N3C(=O)CCC3=O)c2)c1 | -9.31% (inactive)
50 | S=c1[nH]nc(-c2cc(-c3ccccc3)n[nH]2)n1/N=C/c1c2ccccc2cc2ccccc12 | 43.4% (active)
51 | O=c1[nH]n2c(-c3ccccc3)nc(O)c2c2ccccc12 | -3.66% (inactive)
52 | CCOC(=O)C(NC(C)=O)C(=O)Nc1ccc(OC)cc1 (stereo not drawn) | -5.93% (inactive)
53 | Cc1ccc(S(=O)(=O)N(C)CC(=O)NCCc2c[nH]c3ccccc23)cc1 | 49.6% (active)
54 | CCC(C)(C)NC(=O)C1c2ccccc2Oc2ccccc21 | -0.78% (inactive)
55 | CCOC(=O)C1=C(c2ccccc2)NC(=O)NC1c1cc(OCC)c(O)c([N+](=O)[O-])c1 (stereo not drawn) | -2.96% (inactive)
56 | S=c1[nH]nc(Nc2ccccc2)s1 | 42.7% (active)
57 | COc1cccc(CN2CCN(Cc3ccc4cccc(F)c4n3)CC2CCO)c1 (stereo not drawn) | -9.71% (inactive)
58 | NC(=O)Cn1nc([N+](=O)[O-])nc1Oc1ccc(Br)cc1 | -11.7% (inactive)
59 | CCCN1C2CCCC1CC(NC(=O)NC13CC4CC(CC(C4)C1)C3)C2 (stereo not drawn) | -7.31% (inactive)
60 | O=C(CN1CCN(C2CCS(=O)(=O)C2)CC1)N1N=C(c2ccc(Cl)cc2)CC1c1ccco1 (stereo not drawn) | -3.9% (inactive)
61 | O=c1[nH]c2ccccc2n2c(-c3ccccc3)nnc12 | 83.4% (active)
62 | O=C(NC(=S)Nc1ccc2oc(=O)ccc2c1)c1ccc(-c2cccc(Cl)c2Cl)o1 | -0.008% (inactive)
63 | COC(=O)c1cccc(-n2[nH]nnc2=S)c1 | 59% (active)
